Only some compounds are listed: those with a hit (about 1.4% of all), similar ones and a draw of the others.
PGC1a acetyl inh: PGC1a acetylation modulation, inhibitor mode; inhibition, % at 15.6 µM; 350,000 tested, 0.17% active; AID 651687; U2OS PGC1a acetylation, AlphaScreen anti-acetyl-lysine; with virally co-expressed GCN5 acetyltransferase;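 active means every replicate shows inhibition of at least 40%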;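 further: 0% = neutral control wells and 100% = positive control wells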
RAD54 branch: RAD54 (human) branch migration inhibition; Q92698; RAD54 Holliday junction branch migration, FAM/BHQ fluorescence; inhibition, % at 10.4 µM; 360,000 tested, 0.14% active; AID 602329;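 active means mean normalized replicate activity at least 40 and at least half of replicates scoring 40 or more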;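 further: 0% = median of neutral control wells and 100% = median of positive control wells; inhibitors cause a drop in the FAM fluorescence signal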
RAD52 anneal inh: blocks human RAD52 DNA annealing; 360,000 tested, 0.46% active; P43351; AID 651710; inhibition, % at 18.7 µM; recombinant RAD52 DNA annealing, FRET fluorescence;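 active means every replicate showing at least 50% inhibition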
Target sequence (P43351 whole entry, looked up): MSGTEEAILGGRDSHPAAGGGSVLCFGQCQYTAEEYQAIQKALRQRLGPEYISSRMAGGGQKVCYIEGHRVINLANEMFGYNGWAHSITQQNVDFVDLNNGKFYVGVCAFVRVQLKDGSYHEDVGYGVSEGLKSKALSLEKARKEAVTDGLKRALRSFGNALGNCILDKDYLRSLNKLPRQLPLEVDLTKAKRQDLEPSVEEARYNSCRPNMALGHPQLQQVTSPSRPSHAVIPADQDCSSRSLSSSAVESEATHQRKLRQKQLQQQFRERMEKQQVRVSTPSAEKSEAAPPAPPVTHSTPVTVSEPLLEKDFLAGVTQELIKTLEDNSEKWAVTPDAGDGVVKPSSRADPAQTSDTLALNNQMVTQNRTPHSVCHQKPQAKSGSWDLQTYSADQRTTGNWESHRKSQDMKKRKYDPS
ERAP1 HTS inh: ERAP1 (human) enzyme inhibition; 340,000 tested, 0.15% active; Q9NZ08; AID 652197; inhibition, % at 10.7 µM; recombinant ERAP1, Leu-AMC fluorescence, 60 min;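 active means mean replicate inhibition of at least 30%, or all replicates individually reaching that 30% level; inactive means mean below 30% and not every replicate reaching it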;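 further: 0% = neutral control wells and 100% = L-leucinethiol positive control wells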
INS-1E GSIS act: primary screen for activators of insulin secretion dependent on glucose, INS-1E cells, GLuc reporter luminescence; AID 743287; 370,000 tested, 0.61% active; INS-1E GLuc reporter insulin secretion, 2-3 h; activation, % at 16.6 µM;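 active means lowest replicate activation of at least 40%, so every replicate reaches that level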;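 further: 0% = median of neutral control wells and 100% = median of IBMX positive control wells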
AF4-AF9 inh: inhibitors of human MLL-AF4/AF9 interaction; inhibition, % at 10 µM; 350,000 tested, 0.47% active; AlphaScreen, biotin-AF4 peptide binding to FLAG-AF9; P42568;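 active means every replicate reaching a set inhibition limit, whatever the replicate mean, cut at about 25% in these data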;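 further: 0% = plate neutral control median and 100% = total signal loss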
Starred values were filed as active, the others as inactive; i = inactive; · = no result shown; ! = repeats disagree.

SMILES	PGC1a acetyl inh	RAD54 branch	RAD52 anneal inh	ERAP1 HTS inh	INS-1E GSIS act	AF4-AF9 inh
COc1cc2c(cc1OC)-c1cc(Nc3cccc(C)c3)nc(=O)n1CC2	1.4	25.8	-9.0	3.6	50.8	0.7
CCC(=O)N(C)C[C@H]1Oc2cc(C#CCC(C)C)ccc2S(=O)(=O)N([C@@H](C)CO)C[C@H]1C	-2.6	-13.1	4.8	-2.0	3.6	-1.8
COCCCNc1ncnc2c1sc1nc(-c3ccco3)c3c(c12)CC(C)(C)OC3	·	·	-11.3	·	-10.0	-8.1
CCOc1ccc(OCCSc2ccc(S(=O)(=O)N3CCN(C)CC3)cn2)cc1	-5.0	2.0	-4.9	-0.4	-38.7	27.0*
CC(C)(C)OC(=O)N1O[C@H]2CC1[C@@H]1[C@@H]2N=NN1CCc1ccncc1	8.0	8.7	-3.2	·	5.2	-0.3
Clc1ccc(C2=NCCN2)cc1	·	·	-13.9	0.4	-0.6	-7.1
O=C(C[C@H]1CC[C@@H](NC(=O)c2ccccc2)[C@@H](CO)O1)NCCc1ccncc1	4.1	-11.4	-12.8	1.4	15.5	-2.2
CCN1CCN(C(=O)C(C)Nc2ccc(OC)cc2OC)CC1 (stereo not drawn)	·	11.8	-41.1	0.6	-9.5	25.6*
CC(C)(C)N1NC2(CCCCC2)NC1=S	4.6	-1.3	-12.7	-1.6	·	-15.9
COc1ccc(NC(=O)Nc2ccc3c(c2)CC(=O)N([C@H](C)CO)C[C@H](C)[C@@H](CN(C)Cc2ccc(Oc4ccccc4)cc2)O3)cc1	-10.3	-1.2	67.0*	-0.3	16.1	3.0
O=C(/C=C(\Nc1cc(Cl)c(F)c(Cl)c1)c1ccccc1)c1ccccc1	·	·	-21.4	-0.2	157.2*	·
C[C@@H]1CN([C@H](C)CO)C(=O)Cc2cc(NC(=O)CCCN(C)C)ccc2O[C@H]1CN(C)Cc1ccc(-c2ccccc2)cc1	9.5	11.8	73.4*	1.8	72.4*	6.9
COc1ccc(NC(=O)N2CCCCN3[C@H](CO)[C@@H](c4ccc(C5=CCCC5)cc4)[C@H]3C2)cc1	-14.1	-0.9	64.9*	1.3	·	11.7
COc1ccc(CN2CCn3ncc(C(=O)Nc4ccccc4)c3C2=O)cc1	129.1*	·	·	·	20.8	·
Cc1cc([N+](=O)[O-])nn1CCCC(=O)Nc1sc2c(c1C(N)=O)CCC(C)C2 (stereo not drawn)	·	·	-17.0	-4.9	6.7	27.9*
O=C(C1CCCC1)N1C[C@@H]2N[C@H](C1)C2c1ccc(/C=C/c2ccccc2)cc1 (stereo partly drawn)	-9.7	·	58.0*	1.1	-5.1	10.0
COc1ccc(NC(=O)Nc2ccc3c(c2)CC(=O)N([C@@H](C)CO)C[C@@H](C)[C@H](CN(C)Cc2ccc(-c4ccccc4)cc2)O3)cc1	-12.7	-1.4	57.5*	1.2	-1.6	1.4
CCOc1ccccc1OCCC(=O)NNC(=O)Cn1nc(C)cc1C	9.6	15.6	-3.8	-1.5	52.7*	-0.5
COC(=O)c1cnn(-c2nc(-c3ccccc3)cs2)c1N	-5.2	0.2	-13.2	-0.7	45.0*	-1.9
C=C1C(=O)C23CCC4C(C)(C(=O)OC)CCCC4(C)C2CCC1(O)C3 (stereo not drawn)	76.3*	·	-1.2	-1.6	·	-3.3
CC[C@H]1C/C=C\C[C@H](c2ccc(F)cc2)NC(=O)CCC(=O)N1	·	·	·	·	24.7	·
CC(=O)OC(COC1C[C@@H]2CC[C@@]1(C)C2(C)C)C[N+]1(C)CCCCC1 (stereo partly drawn)	1.3	·	-4.5	99.7*	·	1.2
CCN1/C(=C/c2ccc3cc(C)ccc3[n+]2CC)Sc2ccccc21	·	·	i	18.2	-41.3	17.0
COc1ccc(CCN(C)C(=O)Cn2c(=O)oc3ccccc32)cc1OC	1.3	-1.2	-4.5	0.2	69.8*	0.6
Nc1nc(SCc2nc3scc(-c4ccccc4)c3c(=O)[nH]2)n[nH]1	-20.4	-6.4	-57.2	0.3	55.3*	0.1
CC(NCC(O)COc1ccc2ccccc2c1)c1ccccc1 (stereo not drawn)	·	6.4	18.5	-7.4	-30.6	7.5
CCOC(=O)c1ccc(NC(=O)c2nc[nH]c2C(=O)N[C@H](C)CO)cc1	·	-2.0	5.5	2.4	55.8*	-2.2
C[C@@H]1CN([C@@H](C)CO)C(=O)c2cccc(NC(=O)C3CCOCC3)c2O[C@@H]1CN(C)Cc1ccncc1	20.5	-1.5	-1.9	-2.3	4.7	44.3*
O=C(Nc1cc(F)ccc1F)N1CC(=O)N2[C@H](CO)[C@H](c3ccc(-c4cccnc4)cc3)[C@H]2C1	-3.8	·	-6.7	0.7	9.1	-3.3
